# From PubChem BioAssay (EPA / NIEHS)
# Records with an inconclusive call do not appear. Active and inactive are the calls of the source. Rule for the calls: active = hit-call score of the fitted dose curve at least 0.9, where 1 is the maximum; inconclusive = response in the unintended direction; inactive = score below 0.9.
# Experiments:
# [1] = molecular target: D(1A) dopamine receptor (Homo sapiens) (UniProt P21728); assay: NVS_GPCR_hDRD1: NovaScreen (NVS) G Protein-Coupled Receptor Assay for human Dopamine Receptor D1 (DRD1) (AID 2283269)
# Sequence of D(1A) dopamine receptor (Homo sapiens) (P21728 whole entry, looked up): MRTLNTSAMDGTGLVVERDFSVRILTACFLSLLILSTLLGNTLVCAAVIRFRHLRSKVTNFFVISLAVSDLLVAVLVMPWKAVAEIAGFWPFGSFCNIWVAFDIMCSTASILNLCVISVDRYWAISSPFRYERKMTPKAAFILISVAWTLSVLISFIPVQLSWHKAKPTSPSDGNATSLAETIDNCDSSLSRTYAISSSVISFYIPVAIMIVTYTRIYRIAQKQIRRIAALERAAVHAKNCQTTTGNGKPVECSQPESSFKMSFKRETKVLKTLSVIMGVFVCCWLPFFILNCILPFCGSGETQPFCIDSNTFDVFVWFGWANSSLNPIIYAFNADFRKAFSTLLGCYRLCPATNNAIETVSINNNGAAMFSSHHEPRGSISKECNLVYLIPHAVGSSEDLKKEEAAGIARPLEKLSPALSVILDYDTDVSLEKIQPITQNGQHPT
# Outline: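 HEK293-derived receptor preparation; radioligand competitive displacement; 1 h; filtration + scintillation counting. DMSO = negative control/baseline. Primary: 25 uM, duplicate; secondary: concentration–response for actives.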
# [2] = molecular target: human Neuropeptide Receptor Y1 (NPY1), NPY1R (gene 4886) (UniProt P25929); assay: NVS_GPCR_hNPY1: NovaScreen (NVS) G Protein-Coupled Receptor Assay for human Neuropeptide Receptor Y1 (NPY1) (AID 2283276)
# Sequence of human Neuropeptide Receptor Y1 (NPY1), NPY1R (gene 4886) (P25929 whole entry, looked up): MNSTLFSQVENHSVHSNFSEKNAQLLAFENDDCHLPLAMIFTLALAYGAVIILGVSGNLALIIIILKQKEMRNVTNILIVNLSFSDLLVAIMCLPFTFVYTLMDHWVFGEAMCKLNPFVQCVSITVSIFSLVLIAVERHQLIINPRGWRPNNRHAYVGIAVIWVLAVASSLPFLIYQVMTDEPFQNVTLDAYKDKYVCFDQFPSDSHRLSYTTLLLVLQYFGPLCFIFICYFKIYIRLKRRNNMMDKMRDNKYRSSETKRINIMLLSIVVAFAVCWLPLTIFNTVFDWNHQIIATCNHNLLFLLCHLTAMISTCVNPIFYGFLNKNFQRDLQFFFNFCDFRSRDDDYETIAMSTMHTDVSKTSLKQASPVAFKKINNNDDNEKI
# Outline: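 Cell-free radioligand binding using receptor extracted from SK-N-MC cells, 1 h incubation, filter-based scintillation counting. Primary screen single concentration 25 uM in duplicate; actives followed in concentration series. Loss of bound signal scored versus DMSO.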
# [3] = molecular target: human Endothelin Receptor Type B (ETB), EDNRB (gene 1910) (UniProt P24530); assay: NVS_GPCR_hETB: NovaScreen (NVS) G Protein-Coupled Receptor Assay for human Endothelin Receptor Type B (ETB) (AID 2283267)
# Sequence of human Endothelin Receptor Type B (ETB), EDNRB (gene 1910) (P24530 whole entry, looked up): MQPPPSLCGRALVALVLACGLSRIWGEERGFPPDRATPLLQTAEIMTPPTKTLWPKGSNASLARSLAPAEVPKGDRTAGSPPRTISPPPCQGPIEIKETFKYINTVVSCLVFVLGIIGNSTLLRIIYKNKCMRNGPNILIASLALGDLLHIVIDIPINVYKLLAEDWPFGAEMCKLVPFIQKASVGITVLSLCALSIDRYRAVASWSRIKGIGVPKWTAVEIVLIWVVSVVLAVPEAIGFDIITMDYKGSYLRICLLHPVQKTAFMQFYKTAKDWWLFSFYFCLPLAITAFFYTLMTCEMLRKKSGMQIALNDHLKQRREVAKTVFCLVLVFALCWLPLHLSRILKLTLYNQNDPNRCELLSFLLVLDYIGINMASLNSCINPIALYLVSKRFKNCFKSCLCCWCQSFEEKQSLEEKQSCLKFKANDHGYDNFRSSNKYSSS
# Outline: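 Human astrocytoma cell membranes; radioligand competitive binding read by filter scintillation counting 4 hours after dosing. Single-concentration duplicate screen at 25 uM, then singleton concentration-response up to 50 uM; loss of signal versus DMSO.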
# [4] = molecular target: human Histamine 1 Receptor (H1), HRH1 (gene 3269) (UniProt P35367); assay: NVS_GPCR_hH1: NovaScreen (NVS) G Protein-Coupled Receptor Assay for human Histamine 1 Receptor (H1) (AID 2283268)
# Sequence of human Histamine 1 Receptor (H1), HRH1 (gene 3269) (P35367 whole entry, looked up): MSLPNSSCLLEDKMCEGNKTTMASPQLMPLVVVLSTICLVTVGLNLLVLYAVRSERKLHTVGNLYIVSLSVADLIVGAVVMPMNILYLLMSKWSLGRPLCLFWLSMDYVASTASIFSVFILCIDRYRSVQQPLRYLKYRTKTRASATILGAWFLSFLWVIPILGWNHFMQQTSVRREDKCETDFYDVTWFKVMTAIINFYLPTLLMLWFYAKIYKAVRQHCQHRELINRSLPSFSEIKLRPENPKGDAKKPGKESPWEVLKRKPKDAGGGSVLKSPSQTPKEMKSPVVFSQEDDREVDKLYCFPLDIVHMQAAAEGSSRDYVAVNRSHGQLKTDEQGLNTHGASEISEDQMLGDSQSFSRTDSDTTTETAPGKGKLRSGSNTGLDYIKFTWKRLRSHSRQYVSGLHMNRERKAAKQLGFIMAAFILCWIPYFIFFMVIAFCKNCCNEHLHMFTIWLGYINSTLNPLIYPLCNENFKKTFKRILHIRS
# Outline: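 Cell-free radioligand displacement at human H1 receptor, 1 h, filter scintillation counting; primary screen 25 uM in duplicate, hits in concentration series; loss of binding fitted vs DMSO.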
# [5] = molecular target: Muscarinic acetylcholine receptor M1 (Homo sapiens) (UniProt P11229); assay: NVS_GPCR_hM1: NovaScreen (NVS) G Protein-Coupled Receptor Assay for human Muscarinic, M1 Receptor (AID 2283270)
# Sequence of Muscarinic acetylcholine receptor M1 (Homo sapiens) (P11229 whole entry, looked up): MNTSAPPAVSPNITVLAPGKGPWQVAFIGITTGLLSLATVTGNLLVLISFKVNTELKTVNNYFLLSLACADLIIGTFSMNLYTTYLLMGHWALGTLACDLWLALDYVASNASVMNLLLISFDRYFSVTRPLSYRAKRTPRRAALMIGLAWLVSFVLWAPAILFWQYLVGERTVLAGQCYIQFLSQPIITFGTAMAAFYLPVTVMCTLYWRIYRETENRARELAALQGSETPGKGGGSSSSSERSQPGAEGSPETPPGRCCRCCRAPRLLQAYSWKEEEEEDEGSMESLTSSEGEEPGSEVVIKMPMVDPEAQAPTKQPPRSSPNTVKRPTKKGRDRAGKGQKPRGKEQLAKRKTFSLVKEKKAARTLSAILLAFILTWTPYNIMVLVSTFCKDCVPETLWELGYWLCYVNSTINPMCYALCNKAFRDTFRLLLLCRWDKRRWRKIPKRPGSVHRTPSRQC
# Outline: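 Cell-free radioligand displacement using membrane protein extracted from CHO cells, read by filter-based scintillation counting 1 h after dosing. Loss of bound signal fitted versus DMSO; primary screen single concentration 25 uM in duplicate, actives followed by concentration series.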
# [6] = molecular target: Muscarinic acetylcholine receptor M3 (Homo sapiens) (UniProt P20309); assay: NVS_GPCR_hM3: NovaScreen (NVS) G Protein-Coupled Receptor Assay for human Muscarinic, M3 Receptor (AID 2283272)
# Sequence of Muscarinic acetylcholine receptor M3 (Homo sapiens) (P20309 whole entry, looked up): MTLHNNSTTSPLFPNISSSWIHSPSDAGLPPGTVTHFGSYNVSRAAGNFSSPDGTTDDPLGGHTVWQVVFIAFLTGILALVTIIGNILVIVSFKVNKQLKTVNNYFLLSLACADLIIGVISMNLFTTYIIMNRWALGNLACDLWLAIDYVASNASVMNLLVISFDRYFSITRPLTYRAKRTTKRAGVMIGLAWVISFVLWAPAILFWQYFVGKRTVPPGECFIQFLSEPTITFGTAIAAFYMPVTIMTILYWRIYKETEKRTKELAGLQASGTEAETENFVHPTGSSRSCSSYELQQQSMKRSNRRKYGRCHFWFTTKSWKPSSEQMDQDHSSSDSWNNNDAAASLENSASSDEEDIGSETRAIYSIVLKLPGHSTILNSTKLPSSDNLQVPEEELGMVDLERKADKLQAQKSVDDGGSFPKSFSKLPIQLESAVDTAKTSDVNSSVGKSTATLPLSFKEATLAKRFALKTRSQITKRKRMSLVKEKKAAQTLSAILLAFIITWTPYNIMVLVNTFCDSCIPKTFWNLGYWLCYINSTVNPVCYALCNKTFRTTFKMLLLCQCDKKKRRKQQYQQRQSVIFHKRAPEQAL
# Outline: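 Radioligand displacement binding on human M3 receptor in CHO-derived membranes, 1 h incubation, filter-based scintillation counting. Primary screen in duplicate at 25 uM; actives followed up in concentration series; loss of signal versus DMSO.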
# [7] = molecular target: human Muscarinic, M4 Receptor, CHRM4 (gene 1132) (UniProt P08173); assay: NVS_GPCR_hM4: NovaScreen (NVS) G Protein-Coupled Receptor Assay for human Muscarinic, M4 Receptor (AID 2283274)
# Sequence of human Muscarinic, M4 Receptor, CHRM4 (gene 1132) (P08173 whole entry, looked up): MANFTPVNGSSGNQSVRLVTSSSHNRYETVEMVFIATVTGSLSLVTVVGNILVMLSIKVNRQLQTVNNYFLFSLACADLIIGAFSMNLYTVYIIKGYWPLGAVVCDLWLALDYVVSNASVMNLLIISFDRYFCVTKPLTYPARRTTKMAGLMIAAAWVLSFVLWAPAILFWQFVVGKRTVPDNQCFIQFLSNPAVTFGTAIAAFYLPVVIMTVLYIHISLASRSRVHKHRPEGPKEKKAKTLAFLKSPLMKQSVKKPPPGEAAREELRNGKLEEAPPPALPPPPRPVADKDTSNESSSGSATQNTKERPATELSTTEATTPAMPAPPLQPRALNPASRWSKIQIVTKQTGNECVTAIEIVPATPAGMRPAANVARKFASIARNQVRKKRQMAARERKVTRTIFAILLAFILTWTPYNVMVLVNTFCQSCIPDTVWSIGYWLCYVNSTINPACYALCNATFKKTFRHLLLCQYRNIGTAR
# Method: NVS_GPCR_hM4 is a biochemical, single-readout assay that uses extracted gene-proteins from CHO in a cell-free assay. Measurements were taken 1 hour after chemical dosing in a 96-well plate.NVS_GPCR_hM4 is one of one assay component(s) measured or calculated from the NVS_GPCR_hM4 assay. It is designed to make measurements of radioligand binding, a form of binding reporter, as detected with scintillation counting signals by Filter-based radiodetection technology.Data from the assay component NVS_GPCR_hM4 was analyzed into 1 assay endpoint. This assay endpoint, NVS_GPCR_hM4, was analyzed in the positive analysis fitting direction relative to DMSO as the negative control and baseline of activity. Using a type of binding reporter, loss-of-signal activity can be used to understand changes in the binding as they relate to the gene CHRM4. Furthermore, this assay endpoint can be referred to as a primary readout, because the performed assay has only produced 1 assay endpoint. To generalize the intended target to other relatable targets, this assay endpoint is annotated to the gpcr intended target family, where the subfamily is rhodopsin-like receptor.
# Binding assays used specific radioligands (tritiated, iodinated) with non-radioactive competitive displacement ligands in agonist or antagonist protocols (as indicated) and various reference compounds and inhibitors to titrate specific binding to receptors and transporters. Most enzyme assays (CYPs, kinases, phosphatases, proteases, HDACs) used recombinant protein and specific substrates (fluorescence mostly, some colorimetric and radioactive) and inhibitors, followed by a biochemical separation of substrate and product. All assays for the biochemical HTS were initially run in duplicate at a single concentration (10 uM for CYP450 assays and 25 uM for all others). […] Each assay was run with positive and negative controls, and concurrent controls on every plate. The follow-up (secondary) screen tested active chemical-pairs in concentration series, as well as a few additional assays not tested in the primary screen, some selected negative inactives, and several cases re-run in the concentration series for confirmatory purposes.
# [8] = molecular target: Muscarinic acetylcholine receptor M5 (Homo sapiens) (UniProt P08912); assay: NVS_GPCR_hM5: NovaScreen (NVS) G Protein-Coupled Receptor Assay for human Muscarinic, M5 Receptor (AID 2283275)
# Sequence of Muscarinic acetylcholine receptor M5 (Homo sapiens) (P08912 whole entry, looked up): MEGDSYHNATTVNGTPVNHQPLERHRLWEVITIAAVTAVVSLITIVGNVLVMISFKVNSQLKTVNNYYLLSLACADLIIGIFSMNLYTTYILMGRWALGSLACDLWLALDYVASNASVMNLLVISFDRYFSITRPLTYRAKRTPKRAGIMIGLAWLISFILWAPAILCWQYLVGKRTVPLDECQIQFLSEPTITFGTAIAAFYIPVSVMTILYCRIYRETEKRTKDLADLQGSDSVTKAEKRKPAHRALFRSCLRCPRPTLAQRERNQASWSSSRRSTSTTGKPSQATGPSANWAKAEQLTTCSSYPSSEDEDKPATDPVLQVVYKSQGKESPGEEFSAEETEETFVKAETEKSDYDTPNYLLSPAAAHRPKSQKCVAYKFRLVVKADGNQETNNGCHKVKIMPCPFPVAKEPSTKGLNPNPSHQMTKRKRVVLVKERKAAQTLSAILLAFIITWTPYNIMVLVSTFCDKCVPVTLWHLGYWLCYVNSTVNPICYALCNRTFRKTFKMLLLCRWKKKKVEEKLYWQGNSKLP
# Outline: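 Radioligand displacement on CHO-derived membrane preparations, 1 h, filter-based scintillation counting. Single-concentration duplicate screen at 25 uM; hits (e.g. 30% inhibition) retested in singleton concentration-response up to 50 uM. Loss of binding fitted versus DMSO.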
# [9] = molecular target: Muscarinic acetylcholine receptor M2 (Homo sapiens) (UniProt P08172); assay: NVS_GPCR_hM2: NovaScreen (NVS) G Protein-Coupled Receptor Assay for human Muscarinic, M2 Receptor (AID 2283273)
# Sequence of Muscarinic acetylcholine receptor M2 (Homo sapiens) (P08172 whole entry, looked up): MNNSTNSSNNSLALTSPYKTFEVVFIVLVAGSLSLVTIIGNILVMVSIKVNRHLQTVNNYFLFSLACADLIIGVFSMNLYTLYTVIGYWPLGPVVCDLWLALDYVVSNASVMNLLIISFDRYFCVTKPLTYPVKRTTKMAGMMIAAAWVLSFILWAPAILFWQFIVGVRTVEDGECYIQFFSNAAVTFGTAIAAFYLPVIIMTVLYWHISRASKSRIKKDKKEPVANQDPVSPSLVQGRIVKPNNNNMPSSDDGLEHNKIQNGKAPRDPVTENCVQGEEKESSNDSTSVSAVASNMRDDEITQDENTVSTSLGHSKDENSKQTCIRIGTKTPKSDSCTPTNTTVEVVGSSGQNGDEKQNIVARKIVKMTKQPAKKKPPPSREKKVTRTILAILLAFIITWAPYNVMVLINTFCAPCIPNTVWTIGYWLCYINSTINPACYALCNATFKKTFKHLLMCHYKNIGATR
# Outline: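 Radioligand displacement on human M2 receptor membranes from CHO cells, 1 h incubation, filtration with scintillation counting. Primary screen in duplicate at 25 uM; actives retested in concentration series; loss of signal fitted versus DMSO.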
# [10] = molecular target: human Leukotriene B4 Receptor 1 (LTB4-BLT1), LTB4R (gene 1241) (UniProt Q15722); assay: NVS_GPCR_hLTB4_BLT1: NovaScreen (NVS) G Protein-Coupled Receptor Assay for human Leukotriene B4 Receptor 1 (LTB4-BLT1) (AID 2283271)
# Sequence of human Leukotriene B4 Receptor 1 (LTB4-BLT1), LTB4R (gene 1241) (Q15722 whole entry, looked up): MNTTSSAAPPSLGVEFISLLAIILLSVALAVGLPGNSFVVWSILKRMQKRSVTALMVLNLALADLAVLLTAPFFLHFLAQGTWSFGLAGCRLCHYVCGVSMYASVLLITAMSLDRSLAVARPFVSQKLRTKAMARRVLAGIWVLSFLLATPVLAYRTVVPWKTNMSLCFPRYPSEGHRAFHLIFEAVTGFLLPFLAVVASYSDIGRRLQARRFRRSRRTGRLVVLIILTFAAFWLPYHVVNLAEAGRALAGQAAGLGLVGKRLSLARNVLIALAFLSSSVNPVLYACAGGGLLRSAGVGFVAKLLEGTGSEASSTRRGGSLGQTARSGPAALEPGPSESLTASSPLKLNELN
# Outline: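 Radioligand displacement binding on receptor extracted from human neutrophils, cell-free, 1 h after dosing; filter-based scintillation counting. Primary screen in duplicate at 25 uM, actives retested in concentration-response up to 50 uM; loss of signal versus DMSO.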
compound,measurement,setting,value
Cc1cccc(N)c1N,AC50,[1],12.1 µM (active)
same,outcome,[2],inactive
CCC[CH2][Sn]([Cl])([CH2]CCC)[CH2]CCC,AC50,[3],15.1 µM (active)
same,AC50,[4],1.42 µM (active)
same,AC50,[1],0.445 µM (active)
same,AC50,[5],1.86 µM (active)
same,AC50,[6],1.44 µM (active)
same,AC50,[7],17.6 µM (active)
same,outcome,[8],inactive
same,AC50,[2],1.58 µM (active)
O=C(N[C@H](c1ccccc1)[C@@H]1CN2CCC1CC2)c1c(Cl)ccc(C(F)(F)F)c1Cl,AC50,[1],37.5 µM (active)
same,outcome,[5],inactive
same,outcome,[7],inactive
CCOC(=O)[C@]1(c2ccccc2)Oc2ccccc2[C@@H]1N,AC50,[4],0.471 µM (active)
same,AC50,[1],2.66 µM (active)
same,AC50,[5],6.04 µM (active)
same,AC50,[6],13.3 µM (active)
same,AC50,[9],3.28 µM (active)
same,AC50,[7],13.3 µM (active)
same,AC50,[8],4.93 µM (active)
CCN(CC)CCO,outcome,[7],inactive
O=[N+]([O-])c1ccc(Oc2ccc(Cl)cc2Cl)cc1,outcome,[1],inactive
COP(=S)(OC)SCN1C(=O)c2ccccc2C1=O,AC50,[1],16.8 µM (active)
[Cl-].[Cl-].[Hg+2],AC50,[3],19 µM (active)
same,AC50,[1],0.193 µM (active)
same,AC50,[5],1.47 µM (active)
same,AC50,[6],0.579 µM (active)
same,AC50,[9],1.48 µM (active)
same,AC50,[7],4.13 µM (active)
same,AC50,[8],0.428 µM (active)
same,AC50,[2],14.7 µM (active)
N#CC(Br)(Br)C(N)=O,outcome,[1],inactive
CCCCCOC(=O)c1ccccc1C(=O)OCCCCC,outcome,[6],inactive
CCCCCCCCn1sccc1=O,AC50,[1],1.32 µM (active)
same,AC50,[2],6.28 µM (active)
N#CC(Br)Br,outcome,[3],inactive
c1ccc(C2CO2)cc1 (configuration not stated),outcome,[8],inactive
CCOc1cccc(C2(N3CCN(c4ccccc4)CC3)CCC(C)CC2)c1 (configuration not stated),outcome,[2],inactive
OCCCBr,outcome,[3],inactive
O=C(Oc1ccc(Br)cc1)N1CCN2CCC1CC2,AC50,[5],12.5 µM (active)
same,AC50,[6],19.4 µM (active)
same,AC50,[9],16.8 µM (active)
same,AC50,[7],15.3 µM (active)
same,AC50,[8],15.7 µM (active)
C[C@]12C=CC3=C4CCC(=O)C=C4CC[C@H]3[C@@H]1CC[C@@H]2O,outcome,[3],inactive
same,outcome,[10],inactive
CCCCCCCCCCCCCN1CC(C)OC(C)C1 (configuration not stated),outcome,[7],inactive
